Screening data: PubChem, National Center for Advancing Translational Sciences (NCATS)
FLuc modulator – qHTS profiling assay for firefly luciferase inhibitor/activator using purifed enzyme and Km concentrations of substrates (counterscreen for miR-21 project). Potency, µM (titrated, usually from 57.5 µM), without a hit: at the highest dose activity change, negative = inhibition, hits mostly inhibitors. AID 588342, 2011. 360,000 compounds, 6.9% hits. purified FLuc, Km substrates, luminescence inhibition;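 further: plate controls were vehicle for no effect and reference inhibitor for full effect; nearly all actives have a fitted effect of over 55% in size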
Target sequence (P08659 whole entry, looked up): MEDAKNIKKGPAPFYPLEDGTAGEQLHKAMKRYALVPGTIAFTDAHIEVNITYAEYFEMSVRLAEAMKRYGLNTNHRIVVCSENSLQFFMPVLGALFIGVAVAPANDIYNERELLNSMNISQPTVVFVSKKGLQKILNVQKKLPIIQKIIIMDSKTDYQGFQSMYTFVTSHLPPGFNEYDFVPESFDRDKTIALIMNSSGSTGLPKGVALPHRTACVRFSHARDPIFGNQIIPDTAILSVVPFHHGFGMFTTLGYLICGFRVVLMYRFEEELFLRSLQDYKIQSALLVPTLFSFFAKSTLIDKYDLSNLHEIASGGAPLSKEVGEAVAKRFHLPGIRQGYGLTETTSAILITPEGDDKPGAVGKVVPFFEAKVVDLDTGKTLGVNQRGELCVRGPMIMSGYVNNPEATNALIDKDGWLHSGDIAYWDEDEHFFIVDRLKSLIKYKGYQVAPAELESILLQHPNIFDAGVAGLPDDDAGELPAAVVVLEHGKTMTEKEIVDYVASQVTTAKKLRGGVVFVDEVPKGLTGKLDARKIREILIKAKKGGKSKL
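Biochemical qHTS of compounds, final roughly 60 µM downward over six points, against 10 nM purified firefly luciferase using Km concentrations of substrates (10 uM D-luciferin, 10 uM ATP) in Tris acetate pH 7.5 buffer; luminescence output.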
Rab9 prom act – qHTS Assay for Rab9 Promoter Activators; Huh7 Rab9 promoter-luciferase reporter, luminescence, 24 h; Potency, µM (series often up to 9.22 µM), for the others: at the top dose activation, negative = inhibition, most hits filed as activators; 320,000 compounds, 2.8% hits; AID 485297, 2010; further: % of control where 0% means no effect; nearly all actives have a fitted effect of over 60% in size
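Huh7 reporter line, Rab9 promoter upstream of luciferase. Compound exposure 24 h at 37 °C in reduced-serum medium with 10% FBS. Read-out: luminescence.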
SMN2 splice up – qHTS Assay for Enhancers of SMN2 Splice Variant Expression; HEK293 SMN2-luciferase splicing reporter, luminescence, 30-36 h; Potency, µM (titrated, usually from 46.1 µM), for inactives: at the top dose activity change, positive = activation, actives largely listed as activators; 210,000 compounds, 2.8% hits; further: % of control where 0% means no effect; nearly all actives have a fitted effect of over 55% in size
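HEK293 cells carry an SMN2 […]–luciferase reporter in which exon 7 inclusion puts luciferase in frame. Cells were plated 10-12 h before compound addition, then incubated 30-36 h at 37C. ONE-Glo luminescence was read; sodium butyrate at 4.5 mM final served as control.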
Luc counter – Counterscreen for Luciferase (Kinase-Glo TM) Inhibition | Kinase-Glo luciferase, ATP luminescence, 8 min | Potency, µM (top dose mostly 38.3 µM), for inactives: top-dose activity change, negative = inhibition, hits mostly inhibitors | 200,000 compounds, 0.28% hits | AID 1379, 2008; further: on the % scale 0 is the no-effect control and ±100 the full control effect; nearly all actives have a fitted effect of over 60% in size
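Luminescence was the read-out, taken after 8-minute incubation at ambient temperature. Luciferase turned over luciferin with 10 uM ATP in imidazole pH 7.2 buffer containing KCl, MgCl2, Tween 20 and BSA.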
NPC1 promoter act – qHTS Assay for NPC1 Promoter Activators. Huh7 NPC1 promoter luciferase reporter, 24 h. Potency, µM (doses to about 9.22 µM), inactives show at the highest dose activation, usual class: activators. 320,000 compounds, 2.4% hits. AID 485313, 2010; further: % of control where 0% means no effect; nearly all actives have a fitted effect of over 60% in size
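Quantitative HTS used a cell-based reporter: Huh7 cells stably bearing the NPC1 promoter upstream of luciferase were treated with compounds for 24 h, and promoter activation was read as luminescence.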
Starred values were filed as active, the others as inactive; [ ] = remark or other dose. Hits are enriched below; roughly 7.3% of the tested compounds scored in any of these assays. The call rests on the fitted dose curve; in most records, active means well fitted curve in the direction sought with a large enough effect; inconclusive means small, poorly fitted or top-dose-only effect, or another doubt; inactive means no such curve, though single readings can be large; an effect the other way counts as inactive or inconclusive. Potency means the concentration at half of the fitted maximal effect.

For CCSc1nsc(NC(=O)Nc2cccc(OC)c2)n1 the results were FLuc modulator 21µM*, Rab9 prom act 20% and NPC1 promoter act 25%.
For C=CCn1cccc(C(=O)Nc2cc(OC)cc(OC)c2)c1=O the results were FLuc modulator inconclusive, Rab9 prom act 26%, SMN2 splice up 19%, Luc counter -4% and NPC1 promoter act 5%.
Screening O=C(/C=C/c1c(C(=O)O)[nH]c2cc(Cl)cc(Cl)c12)Nc1ccccc1 returned SMN2 splice up -11% and Luc counter 1%.
For COc1ccc(/C=C/C(=O)NC(=S)N2CCOCC2)cc1 the results were FLuc modulator 11µM*, Rab9 prom act 1.6µM* and NPC1 promoter act 3.5µM*.
For O=c1cc(-c2ccc(O)c(O)c2)oc2ccc3ccccc3c12 the results were FLuc modulator 2.4µM*, Rab9 prom act 17% and NPC1 promoter act inconclusive.
`CC(=O)c1ccc(NC(=O)c2noc3c2CCCCC3)cc1` gave FLuc modulator 7.6µM*, Rab9 prom act 2µM*, SMN2 splice up 8.9µM*, Luc counter -1% and NPC1 promoter act 1.1µM*.
Screening CCCNc1ccc(S(=O)(=O)N(C(C)C)C(C)C)cn1 returned FLuc modulator -6%, Rab9 prom act 0%, SMN2 splice up -2%, Luc counter 1% and NPC1 promoter act -2%.
Screening Cc1ccc2c(=O)cc(C(=O)Nc3cccc(C(F)(F)F)c3)oc2c1C returned FLuc modulator 2% and SMN2 splice up 4%.
Screening O=C(c1cc2ccccc2oc1=O)N(Cc1ccco1)C1CCS(=O)(=O)C1 (stereo unspecified) returned FLuc modulator 15µM*, Rab9 prom act inconclusive, SMN2 splice up -7%, Luc counter 8% and NPC1 promoter act inconclusive.
`COc1ccc(NC(=O)Cn2c(=O)n(CCC(=O)NCCc3ccc(OC)c(OC)c3)c(=O)c3ccccc32)cc1Cl` gave FLuc modulator 1% and SMN2 splice up -2%.
`C/C(=N\NC(=O)c1ccoc1C)c1ccccc1` gave FLuc modulator 11µM*, Rab9 prom act 2µM* and NPC1 promoter act 2.5µM*.
Oc1cccc(/C=N/NC(=S)Nc2cccnc2)c1O was read as FLuc modulator inconclusive, Rab9 prom act -2%, SMN2 splice up -82%, Luc counter -3% and NPC1 promoter act 0%.
Cc1cc(C(=O)CSc2ncccn2)c(C)n1-c1cccc(F)c1 was read as FLuc modulator 2.4µM*, Rab9 prom act 1.4µM*, SMN2 splice up inconclusive, Luc counter 1% and NPC1 promoter act 3.5µM*.
O=C(CN1C(=O)/C(=C/c2ccco2)SC1=S)Nc1ccc(C(=O)O)c(O)c1 was read as FLuc modulator 19µM*, Rab9 prom act 2% and NPC1 promoter act 0%.
Cc1nc2cc(-c3ccccc3)nn2c(N)c1-c1ccccc1 was read as Rab9 prom act 0.63µM* and NPC1 promoter act 1µM*.
`C=CC[C@@](C(C)=O)(C(=O)OC)C(NC(=O)OC)c1ccccc1` (stereo partly specified) gave SMN2 splice up -4% and Luc counter 1%.
COc1ccc(-c2cc3c(=O)n(CC(=O)Nc4cc(F)ccc4F)ccn3n2)cc1OC was read as FLuc modulator -14%.
`Cc1ccc(NC(=O)Cn2cc(C(=O)c3cccs3)c3ccccc32)cc1C` gave FLuc modulator -12% and SMN2 splice up inconclusive.
For COCCn1c(COc2ccc(OC)cc2)nc2ccccc21 the results were FLuc modulator -4%[2.3 µM], Rab9 prom act inconclusive, SMN2 splice up 17%, Luc counter -27% and NPC1 promoter act 18%.
Screening COc1ccc(-n2c(C)cc(/C=C3\SC(=S)NC3=O)c2C)cc1 returned FLuc modulator 5.4µM*, Rab9 prom act inconclusive, Luc counter -2% and NPC1 promoter act inconclusive.
CCOC(=O)c1c(NC(C)=O)c2c3c(sc2n1Cc1nc(-c2ccc(Cl)cc2)oc1C)CCCC3 was read as FLuc modulator -6% and SMN2 splice up 5%.
C=CCSc1nsc(NC(=O)Nc2ccc(F)cc2)n1 was read as FLuc modulator 24µM*, Rab9 prom act -27% and NPC1 promoter act -15%.
`COc1ccc2cc3cc(C(=O)N4CCN(c5ccccc5)CC4)oc3nc2c1` gave FLuc modulator inconclusive, Rab9 prom act -1%, SMN2 splice up -41%, Luc counter -5% and NPC1 promoter act -1%.
For O=C(Nc1ccccc1)Nc1cccc2nsnc12 the results were FLuc modulator 7.6µM*, Rab9 prom act 3.2µM*, SMN2 splice up 11µM*, Luc counter inconclusive and NPC1 promoter act 4.5µM*.
For CC(C)(C)C(=O)Nc1cccc(-c2cn3cccnc3n2)c1 the results were FLuc modulator -3%.
Screening CCCCNC(=O)C1CCN(S(=O)(=O)c2cc(Br)cc3c2N(C(=O)CC)CC3)CC1 returned FLuc modulator -3% and SMN2 splice up -2%.
CCOC(=O)c1cccc(NC(=O)Cn2ncc3c(=O)oc4ccccc4c32)c1 was read as FLuc modulator 2% and SMN2 splice up -12%.
O=C(Nc1ccc(Cl)c(Cl)c1)c1ccc(Cn2cc(Cl)cn2)cc1 was read as FLuc modulator 19µM*, Rab9 prom act 28%, SMN2 splice up -87%, Luc counter -1% and NPC1 promoter act 21%.
For Cc1cc2oc(C(=O)Nc3sc4c(c3C(=O)NCc3ccccc3)CCCC4)cc(=O)c2cc1C the results were FLuc modulator -3% and SMN2 splice up -1%.
Screening COc1ccc2nc(N3C(=O)/C(=C/c4ccc(Cl)cc4)NC3=S)sc2c1 returned FLuc modulator 17µM*, Rab9 prom act 2%, SMN2 splice up -9%, Luc counter -1% and NPC1 promoter act 1%.
Screening COc1cccc(-n2c(=O)c3c(C)c(C)sc3n(Cc3ccccc3C#N)c2=O)c1 returned FLuc modulator 2% and SMN2 splice up 4%.
Screening CCc1cccc2c(-c3ccccc3)nc(SCC(=O)Nc3ccccc3OC)nc12 returned FLuc modulator 1% and SMN2 splice up -7%.
COCc1cc(C)nc2sc(C(=O)Nc3ccc(OC)cc3)c(N)c12 was read as FLuc modulator inconclusive, Rab9 prom act inconclusive and NPC1 promoter act 16%.
`COc1ccc(/C=C/C(=O)c2ccc(O)cc2)cc1` gave FLuc modulator 3.4µM*, Rab9 prom act inconclusive and NPC1 promoter act 11%.
